# About 110 (0.37%) of roughly 30,000 compounds were called active. The sample holds actives, similar compounds and a random draw of the others, so the mix is not that of the screen. A number with no mark means an inactive call.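 How the source made its calls: active means delta delta Cp rounded down to an integer at or above 3, about 3 SD of DMSO wells; inactive means the rest.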
# Test: inhibitors of YB-1 gene expression, primary screen, cell-based, fluorescence (AID 434959);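 further: higher means less YB-1 transcript or more CDIP transcript relative to DMSO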
# Settings: U2OS, qRT-PCR YB-1 vs CDIP delta delta Cp, 16 h; active compounds read high; zero = DMSO, each unit about twofold
row,SMILES,delta Cp (YB-1 minus CDIP)
1,C[C@H]1CN([C@@H](C)CO)C(=O)Cc2cc(NC(=O)CCCN(C)C)ccc2O[C@@H]1CN(C)Cc1ccc(-c2ccccc2)cc1,-1.08
2,COc1ccc(NC(=O)N(C)C[C@H]2Oc3ccc(NS(=O)(=O)c4ccc(F)cc4)cc3C(=O)N([C@@H](C)CO)C[C@@H]2C)cc1,0.491
3,C[C@@H]1CCCCO[C@@H](CN(C)S(=O)(=O)c2cccs2)[C@@H](C)CN([C@H](C)CO)C(=O)c2cc(NC(=O)Nc3ccc(F)cc3)ccc2O1,-0.356
4,C[C@@H]1CN([C@H](C)CO)C(=O)c2cccc(NC(=O)C3CCCCC3)c2O[C@@H]1CN(C)C(=O)NC1CCCCC1,0.413
5,COC(=O)[C@@]1(CCS(=O)(=O)c2ccccc2)N=C(c2ccc(OCCCO)cc2)O[C@H]1c1ccccc1N=[N+]=[N-],-0.253
6,Cc1ccc(S(=O)(=O)Nc2cccc3c2O[C@@H](CN(C)S(=O)(=O)c2c(C)noc2C)[C@@H](C)CN([C@H](C)CO)C3=O)cc1,-0.382
7,C[C@@H]1CN([C@@H](C)CO)C(=O)CCCn2nncc2CO[C@H]1CN(C)C(=O)Nc1ccc(C(F)(F)F)cc1,-0.177
8,C[C@@H]1CN([C@@H](C)CO)C(=O)Cc2cc(NC(=O)C3CCCCC3)ccc2O[C@@H]1CN(C)Cc1ccc(-c2ccccc2)cc1,-0.443
9,CC1(C)CC(=O)c2ccc(O)cc2O1,1.96
10,COc1ccc(CN(C)C[C@H]2Oc3c(NC(=O)C4CC4)cccc3C(=O)N([C@@H](C)CO)C[C@H]2C)cc1,-0.0719
11,C[C@H]1CN([C@@H](C)CO)C(=O)c2cc(NC(=O)C3CCCCC3)ccc2O[C@H]1CN(C)S(=O)(=O)c1cn(C)cn1,-0.0642
12,COc1cccc(-c2cnc3c(c2)C(=O)N([C@H](C)CO)C[C@H](C)[C@H](CN(C)S(=O)(=O)c2cccc(F)c2)O3)c1,-0.156
13,Cc1ccc(S(=O)(=O)N(C)C[C@@H]2Oc3ccc(NC(=O)NC4CCCCC4)cc3C(=O)N([C@@H](C)CO)C[C@H]2C)cc1,0.362
14,Cc1noc(C)c1NC(=O)Nc1ccc2c(c1)CC(=O)N([C@@H](C)CO)C[C@@H](C)[C@@H](CN(C)C(=O)NC(C)C)O2,0.0713
15,C[C@H](CO)N1C[C@H](C)[C@H](CN(C)CC2CCCCC2)Oc2ccc(NC(=O)CCCCCC(=O)Nc3ccccc3N)cc2CC1=O,-0.217
16,CC(C)NC(=O)Nc1ccc2c(c1)CC(=O)N([C@H](C)CO)C[C@@H](C)[C@H](CN(C)S(=O)(=O)c1ccccc1)O2,0.113
17,C[C@H](CO)N1C[C@H](C)[C@H](CN(C)S(=O)(=O)c2ccccc2)Oc2c(NC(=O)CCCCCC(=O)Nc3ccccc3N)cccc2C1=O,0.187
18,Cc1noc(C)c1S(=O)(=O)Nc1ccc2c(c1)C(=O)N([C@@H](C)CO)C[C@@H](C)[C@H](CN(C)C(=O)Nc1cccc3ccccc13)O2,0.0124
19,N#C/C(=C\c1ccc(O)c(O)c1)C(N)=O,-0.313
20,COc1ccc(S(=O)(=O)Nc2ccc3c(c2)CC(=O)N([C@H](C)CO)C[C@@H](C)[C@@H](CN(C)S(=O)(=O)c2ccc(F)cc2)O3)cc1,0.215
21,C[C@@H]1CN([C@H](C)CO)C(=O)c2cc(NC(=O)CCCN(C)C)ccc2O[C@H]1CN(C)S(=O)(=O)c1ccc(Cl)cc1,-0.394

row,SMILES,delta Cp (YB-1 minus CDIP)
1,C[C@H]1CN([C@@H](C)CO)C(=O)c2cccc(NS(=O)(=O)c3ccc(Cl)cc3)c2O[C@H]1CN(C)Cc1ccc2c(c1)OCO2,0.321
2,C[C@@H]1CN([C@@H](C)CO)C(=O)CCCn2nncc2CO[C@H]1CN(C)Cc1ccc(C(F)(F)F)cc1,-0.415
3,C[C@H](CO)N1C[C@H](C)[C@@H](CN(C)Cc2ccc3c(c2)OCO3)OCc2cnnn2CCCC1=O,-0.135
4,COc1ccc(S(=O)(=O)Nc2ccc3c(c2)CC(=O)N([C@H](C)CO)C[C@H](C)[C@H](CN(C)C(=O)Nc2ccccc2)O3)cc1,0.185
5,Cc1ccc(-n2c(C)nc3sc4c(c3c2=O)CCC4)cc1,5.31 (active)
6,Cc1noc(C)c1NC(=O)Nc1ccc2c(c1)CC(=O)N([C@H](C)CO)C[C@@H](C)[C@@H](CN(C)Cc1ccncc1)O2,-0.309
7,C[C@H](CO)N1C[C@H](C)[C@@H](CN(C)Cc2ccc(Oc3ccccc3)cc2)OCc2cn(nn2)CCCC1=O,-0.14
8,Cc1noc(C)c1S(=O)(=O)Nc1ccc2c(c1)CC(=O)N([C@H](C)CO)C[C@@H](C)[C@@H](CN(C)Cc1ccncc1)O2,-0.237
9,C[C@@H]1CCCCO[C@H](CN(C)Cc2ccccc2)[C@@H](C)CN([C@H](C)CO)C(=O)c2cc(NS(C)(=O)=O)ccc2O1,-0.038
10,C[C@H](CO)N1C[C@H](C)[C@H](CN(C)C(=O)Nc2ccc(C(F)(F)F)cc2)Oc2ccc(N(C)C)cc2CC1=O,0.00881
11,C[C@@H]1CN([C@H](C)CO)C(=O)c2cc(N(C)C)ccc2O[C@@H]1CN(C)S(C)(=O)=O,-0.194
12,O=C(N/N=C/c1ccc([N+](=O)[O-])s1)c1ccccc1O,0.165
13,Cc1noc(C)c1NC(=O)Nc1ccc2c(c1)C(=O)N([C@H](C)CO)C[C@H](C)[C@H](CN(C)Cc1ccc(-c3ccccc3)cc1)O2,0.364
14,Cc1noc(C)c1S(=O)(=O)N(C)C[C@H]1OCCCC[C@@H](C)Oc2ccc(NC(=O)C3CCCCC3)cc2C(=O)N([C@H](C)CO)C[C@@H]1C,0.386
15,Cc1ccc(CN(C)C[C@@H]2OCc3cnnn3CCCC(=O)N([C@@H](C)CO)C[C@H]2C)cc1,-0.0292
16,O=C(NO)c1ccc(C(=O)N/N=C/c2ccc(Br)cc2)cc1,-0.432
17,Cc1ccc(/C=N/NC(=O)CCCCCCC(=O)O)o1,-0.127
18,C[C@H]1CN([C@@H](C)CO)C(=O)c2cccc(NC(=O)Nc3ccccc3)c2O[C@H]1CN(C)C(=O)Nc1cccc2ccccc12,0.0743
19,COc1ccc(CN(C)C[C@@H]2Oc3ccc(NS(=O)(=O)c4cn(C)cn4)cc3C(=O)N([C@@H](C)CO)C[C@@H]2C)cc1,-0.246
20,O=C(N/N=C/[C@H](O)[C@@H](O)[C@H](O)[C@H](O)CO)c1ccccc1O,0.111
